Source: PubChem
AmpC no deterg = AmpC beta-lactamase inhibition without detergent; AmpC nitrocefin hydrolysis, absorbance 480 nm, 0.0001% Triton; Potency, µM (top dose mostly 57.1 µM), inactives show top-dose activity change, negative = inhibition, most hits filed as inhibitors; 330,000 compounds, 0.52% hits; P00811;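 also: plate controls were no compound for no effect and no enzyme for full effect; nearly all actives have a fitted effect of over 20% in size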
Target sequence (P00811 whole entry, looked up): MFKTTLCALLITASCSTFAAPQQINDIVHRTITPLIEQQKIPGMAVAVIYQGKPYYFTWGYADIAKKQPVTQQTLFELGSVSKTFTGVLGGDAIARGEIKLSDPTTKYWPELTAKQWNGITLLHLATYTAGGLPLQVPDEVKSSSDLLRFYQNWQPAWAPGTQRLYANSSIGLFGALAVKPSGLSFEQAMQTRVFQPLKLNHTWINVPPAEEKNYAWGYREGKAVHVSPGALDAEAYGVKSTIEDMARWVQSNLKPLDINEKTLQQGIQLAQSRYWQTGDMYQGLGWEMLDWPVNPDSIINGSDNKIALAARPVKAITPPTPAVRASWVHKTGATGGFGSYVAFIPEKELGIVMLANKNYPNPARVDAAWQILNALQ
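20 mM phosphate pH 7.0 + 0.01% (detergent screen) or 0.0001% Triton X-100; 5.3 nM AmpC reagent; cpd preinc 15 min RT; nitrocefin (800 uM stock) to start; A480 q20 s × 4 min; Activity was normalised to no-enzyme and no-compound control wells.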
AmpC detergent = AmpC beta-lactamase inhibition with detergent present. P00811. AmpC hydrolysis of nitrocefin, absorbance 480 nm, 0.01% Triton. Potency, µM (series often up to 114 µM), inactives show top-dose activity change, negative = inhibition, actives largely listed as inhibitors. 370,000 compounds, 0.041% hits;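 also: 0% = no-compound wells and -100% = no-enzyme wells; nearly all actives have a fitted effect of over 25% in size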
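20 mM phosphate pH 7.0 + 0.01% (detergent screen) or 0.0001% Triton X-100; 5.3 nM AmpC reagent; cpd preinc 15 min RT; nitrocefin (800 uM stock) to start; A480 q20 s × 4 min; Activity was normalised to no-enzyme and no-compound control wells.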
HCV inh = blocks hepatitis C virus | 340,000 compounds, 3.4% hits | Potency, µM (doses to about 41.8 µM), for the others: top-dose activity change, negative = inhibition, usual class: inhibitors | Huh7.5.1 HCVcc-Cre infection, luciferase reporter, 44 h | AID 651820
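After 44 h co-culture of compound, cells and HCVcc-Cre (~0.5 moi), substrate is added for 15 min at room temperature and luciferase measured over 15 sec. Cells were seeded at 1,000/well and pre-cultured 4 h.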
Pf growth 96h = inhibits malaria parasite growth, 96 h; P. falciparum luciferase reporter growth, 96 h; 320,000 compounds, 6.9% hits; AID 504834; Potency, µM (doses to about 28.7 µM), for inactives: at the top dose activity change, negative = inhibition, hits mostly inhibitors
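Cell-based qHTS: luciferase-tagged P. falciparum in erythrocytes (2% hematocrit, 0.05% parasitemia final) incubated with compounds for 96 hours, 37 C, 5% CO2; luciferase detection reagent then added and luminescence measured.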
Pf growth 48h = P. falciparum growth inhibition at 48 hours (one generation) | 310,000 compounds, 5.9% hits | Potency, µM (titrated, usually from 28.7 µM), for inactives: at the top dose activity change, negative = inhibition, most hits filed as inhibitors | P. falciparum luciferase growth in erythrocytes, 48 h | AID 504832
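A one-generation exposure of luciferase-tagged malaria parasites in RPMI 1640/Albumax erythrocyte culture, 37 C and 5% CO2. Inhibition is inferred from decreased luminescence after adding detection reagent.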
AMA1-RON2 inh = disrupts binding of P. falciparum AMA1 to RON2 | 360,000 compounds, 0.2% hits | AID 720542 | Potency, µM (top dose mostly 58.2 µM), for the others: top-dose activity change, negative = inhibition, hits mostly inhibitors | AlphaScreen AMA1-biotinylated RON2 peptide binding;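 also: 0% = vehicle wells and -100% = peptide control; nearly all actives have a fitted effect of over 45% in size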
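AMA1 (3D7) with his tag at 25 nM final met compounds first, then biotinylated RON2 peptide at 25 nM; detection used donor plus acceptor beads, 10 µg/mL apiece, read by AlphaScreen after 30 min at room temperature.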
The depositor's hits bear a star; ? = inconclusive; / = no result given; [ ] = remark or other dose. The list is not random: actives were taken first. Their share in the collection is about 11%. Calls follow the shape of the dose curve; as a rule, active = well fitted curve in the direction sought with a large enough effect; inconclusive = small, poorly fitted or top-dose-only effect, or another doubt; inactive = no such curve, though single readings can be large; an effect the other way counts as inactive or inconclusive. Unless noted, % is scaled to controls: 0 for no effect and ±100 for the full control effect; potency is read from the fitted curve at half-maximal effect.

SMILES | AmpC no deterg | AmpC detergent | HCV inh | Pf growth 96h | Pf growth 48h | AMA1-RON2 inh
CC(C)(C)c1ccc(CSc2nc3c(c(=O)[nH]2)CCCC3)cc1 | / | -3.7% | / | / | / | /
COc1cc(-n2nnnc2SCC(=O)N2CCN(c3ccc(F)cc3)CC2)c(OC)cc1Cl | 8.9% | ? | 11.2µM* | / | 14.7µM* | -20.5%
CCOC(=O)Nc1ccc2c(c1)N(C(=O)CCN(C)C)c1ccccc1S2 | -18.1% | -3.3% | 12.6µM* | -5.5% | -9.8% | -17.1%
COc1cc(OC)cc(-c2cc3ncccc3cn2)c1 | -11.1% | 6.3% | 11.2µM* | 35.7% | 34.7% | -2.4%
CN(c1ccccc1)S(=O)(=O)c1cccc(NC(=O)c2nn(C)c(=O)c3ccccc23)c1 | 85.5% | -11.3% | 4.47µM* | ? | ? | -1.2%
CC(Oc1ccccc1)C(=O)N1CCCc2ccccc21 (stereo not drawn) | -1.4% | 0.2% | 8.9% | / | 10.5% | -2.6%
COC(=O)c1ccc(-n2c(C)cc(C(=O)CSc3ccc(NC(C)=O)cc3)c2C)cc1 | 95.5% | ? | -18.2% | ? | ? | ?
CCN(CC)CC(O)c1ccc(C2CCCC2)cc1 (stereo not drawn) | -7.1% | ? | ? | 13.1µM* | 10.4µM* | -2.7%
Cc1ccc(C(=O)NC2=NC(c3ccc(C)cc3)CC(=O)N2)cc1 (stereo not drawn) | / | 2.7% | / | / | / | /
Cc1cccc(S(=O)(=O)c2c(N)n(/N=C/c3ccco3)c3nc4ccccc4nc23)c1 | -24.8% | -1.3% | 2.51µM* | -18.6%[5.75 µM] | 8.28µM* | 1.2%
CCN(CC)C(=O)C1CCCN(c2ccc([N+](=O)[O-])cc2)C1 (stereo not drawn) | 6.6% | -3.2% | -12.8% | 1.65µM* | 3.4% | -10.8%
CC(C)c1ccc(/C=C/C(=O)Nc2nc3ccc([N+](=O)[O-])cc3s2)cc1 | -27.8% | -3.9% | 16.0% | 2.33µM* | ? | 9.7%
O=C(Nc1ccccc1C(=O)N1CCCCCC1)c1cccc(S(=O)(=O)N2CCOCC2)c1 | 44.1% | 0.1% | -0.4% | ? | 11.7µM* | 4.0%
COc1cccc(OCc2cc(/C=N/Nc3ccc(C(=O)O)cc3)ccc2OC)c1 | 17.8µM* | 5.0% | 0.1% | -8.3% | 8.8% | -2.4%
Cc1c(C(=O)NCCc2ccccc2)cccc1-n1cnc2cccnc21 | / | 0.3% | / | / | / | /
CCOC(=O)c1cnc2ccc(OC)cc2c1NCc1ccccc1 | 15.4% | ? | ? | ? | 11.7µM* | 39.8%
O=C(c1ccccc1)c1ccc(OCCCCN2CCCCC2)cc1 | -3.3% | -6.5% | -42.0% | / | -1.5% | -21.1%
O=C(Nc1ccc(OC(F)(F)F)cc1)C1CCCN(C(=O)c2ccc(Cl)cc2)C1 (stereo not drawn) | 27.1% | 1.8% | 7.94µM* | ? | ? | -2.2%
CCOC(=O)Cc1csc(NC(=O)CCCc2ccccc2)n1 | -20.2% | 7.4% | 10.1% | -28.1% | 0.0% | 10.8%
O=C(C1CCN(S(=O)(=O)c2ccccc2)CC1)N(CCc1ccccc1)Cc1ccco1 | -23.9% | ? | ? | 28.6% | 13.1µM* | -23.2%
O=C(NCCSCc1cccc(Cl)c1)C1CCN(S(=O)(=O)Cc2ccccc2)CC1 | / | -4.1% | / | / | / | /
CCn1cc(C(=O)N2CCN(c3ccccc3OC)CC2)c2cc(OC)c(OC)cc2c1=O | 62.3% | 5.5% | -18.5% | 17.6% | -6.1% | -6.4%
COC(=O)C1C2CC3c4[nH]c5cc(OC)ccc5c4CCN3CC2CC(OC(=O)CC(C)=O)C1OC (stereo not drawn) | / | / | -11.1% | / | / | -0.9%
O=C(NCCc1ccc(Cl)cc1)c1cccn1-c1nnc(N2CCCC2)s1 | / | 4.8% | / | / | / | /
Cc1ccc(CSC2=Nc3sccc3C3=NC(=O)CN23)cc1 | -26.5% | -2.1% | ? | ? | 11.7µM* | 7.9%
SMILES | AmpC no deterg | AmpC detergent | HCV inh | Pf growth 96h | Pf growth 48h | AMA1-RON2 inh
CCc1ccccc1NC(=O)C1CCCN(c2nn3c(=O)cc(C)nc3s2)C1 (stereo not drawn) | -9.5% | -11.2% | -1.9% | 10.4µM* | ? | 15.4%
CCCN1CCC(NC(=O)CC2C(=O)NCCN2Cc2cccc(OC)c2)CC1 (stereo not drawn) | 32.1% | 5.1% | 5.1% | ? | -0.4% | 1.0%
O=C(NCc1ccccc1F)C(=O)NCC(c1ccc2c(c1)OCO2)N1CCOCC1 (stereo not drawn) | / | 0.4% | / | / | / | /
CS(=O)(=O)N(CC(N)=O)c1cccc(Br)c1 | -9.5% | -5.2% | ? | 3.7µM* | 6.9% | 2.9%
CC(=O)c1c(C)[nH]c(C(=O)C(C)Sc2nnc(NC3CC3)s2)c1C (stereo not drawn) | -56.7% | -2.2% | 10µM* | 9.28µM* | 13.1µM* | -8.5%
CCCCNc1c(N)n(CC(C)C)c(=O)[nH]c1=O | -7.2% | -10.7% | 7.0% | 5.4% | 14.7µM* | 11.8%
CN(C)c1ccc(C=NC(CO)C(O)c2ccc([N+](=O)[O-])cc2)cc1 (stereo not drawn) | -11.3% | 1.9% | 6.1% | 11.9% | 32.5% | -2.9%
CCOc1ccccc1NC(=O)C(NS(=O)(=O)c1ccc2c(c1)CCC(=O)N2)c1ccccc1 (stereo not drawn) | / | -7.6% | / | / | / | /
Cc1cccc2sc(NNC(=O)c3ccc(S(=O)(=O)N4CCc5ccccc5C4)cc3)nc12 | 14.1µM* | -8.8% | ? | 5.22µM* | ? | 35.6%
O=C(Cn1cc(C(=O)C2CC2)c2ccccc21)Nc1ccc(Br)cc1 | / | 22.2% | / | / | / | /
Cc1c(NC(=O)c2c(F)c(F)c(F)c(F)c2F)c(=O)n(-c2ccccc2)n1C | -13.2% | ? | 11.3% | -1.7% | -12.3% | 13.2%
O=C(Nc1ccc(Cl)cc1)N1CCN(c2ccc3nnc(-c4ccc(F)cc4)n3n2)CC1 | 147.7% | -9.6% | ? | ? | 9.28µM* | 12.3%
CCOc1ccc(OCC)c(NC(=O)c2cc(S(=O)(=O)N3CCCC3)cn2C)c1 | / | 27.4% | / | / | / | /
Cc1cc(C)cc(NC(=O)C(=O)NCC(c2cccnc2)N2CCc3ccccc32)c1 (stereo not drawn) | / | 21.8% | / | / | / | /
